Hit rate of the full screen: of about 310,000 compounds, about 14,000 (4.5%) showed an effect of 50% or more. The effect is printed as a negative number. This is one part of a sample in which strong results are shown more often than they occur.
biological target: human ether-à-go-go-related gene (hERG) potassium channel (human, UniProt Q12809); assay: primary screen, population patch clamp on CHO cells stably expressing hERG; higher = less effect of the substance
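Note: peak tail current of the secondary pulse compared with the same well before compound.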

Sequence of human ether-à-go-go-related gene (hERG) potassium channel (Q12809 whole entry, looked up): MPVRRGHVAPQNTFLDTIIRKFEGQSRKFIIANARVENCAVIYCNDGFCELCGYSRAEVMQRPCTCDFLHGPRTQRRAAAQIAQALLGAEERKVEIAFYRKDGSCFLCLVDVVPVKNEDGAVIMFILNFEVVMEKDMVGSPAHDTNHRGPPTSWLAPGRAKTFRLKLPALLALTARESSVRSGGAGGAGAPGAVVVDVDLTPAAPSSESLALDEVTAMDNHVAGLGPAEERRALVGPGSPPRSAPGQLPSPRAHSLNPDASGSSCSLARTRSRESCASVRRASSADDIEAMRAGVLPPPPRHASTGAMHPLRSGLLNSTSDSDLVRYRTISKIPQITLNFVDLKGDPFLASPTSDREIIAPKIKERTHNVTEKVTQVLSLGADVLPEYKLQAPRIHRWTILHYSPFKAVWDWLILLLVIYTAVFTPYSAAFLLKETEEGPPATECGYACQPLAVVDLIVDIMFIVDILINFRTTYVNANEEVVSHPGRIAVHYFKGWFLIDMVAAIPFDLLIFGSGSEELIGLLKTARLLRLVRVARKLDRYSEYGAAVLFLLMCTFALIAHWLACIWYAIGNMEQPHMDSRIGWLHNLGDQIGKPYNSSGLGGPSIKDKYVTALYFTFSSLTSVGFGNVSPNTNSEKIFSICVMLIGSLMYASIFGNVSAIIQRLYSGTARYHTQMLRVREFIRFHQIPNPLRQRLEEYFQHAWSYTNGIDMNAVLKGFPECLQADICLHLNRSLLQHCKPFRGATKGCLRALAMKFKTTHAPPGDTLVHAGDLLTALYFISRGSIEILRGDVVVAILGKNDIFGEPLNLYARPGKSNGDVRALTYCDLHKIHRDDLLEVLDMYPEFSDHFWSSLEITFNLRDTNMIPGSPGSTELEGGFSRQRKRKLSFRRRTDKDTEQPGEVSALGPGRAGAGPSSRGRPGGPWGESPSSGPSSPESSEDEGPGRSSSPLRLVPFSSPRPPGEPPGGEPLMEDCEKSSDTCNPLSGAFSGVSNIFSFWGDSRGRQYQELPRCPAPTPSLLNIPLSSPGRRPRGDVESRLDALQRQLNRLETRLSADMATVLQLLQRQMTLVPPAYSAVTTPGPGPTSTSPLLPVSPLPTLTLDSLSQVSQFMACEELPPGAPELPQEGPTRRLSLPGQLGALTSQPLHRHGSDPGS

Row | SMILES | hERG current change (%, negative = inhibition) at 10uM
1 | O=C(Nc1ccc(Oc2cccnc2)cc1)C1CCN(Cc2ccccc2)CC1 | -75.1%
2 | Cc1ccccc1NC(=O)c1ccc2ccccc2c1 | -8.12%
3 | Cc1cc(C)nc(SC2CCCCC2NS(=O)(=O)c2ccc(Cl)cc2)n1 (stereo not drawn) | -14.7%
4 | O=C(Cn1cc(SCc2ccc(F)cc2)c2ccccc21)N1CCOCC1 | -29.9%
5 | N/C(Cc1ccc([N+](=O)[O-])cc1)=N\OC(=O)c1cccc(Br)c1 | -58%
6 | O=C(NCCO)/C(=C\c1ccc(Br)cc1)NC(=O)c1cccs1 | -3.91%
7 | OC(CCN1CCCCC1)c1ccc(-c2ccccc2)cc1 (stereo not drawn) | -56.4%
8 | CS(=O)(=O)Cc1ccc(C(=O)NC2CCN(Cc3ccccc3)C2)cc1 (stereo not drawn) | -5.28%
9 | Cc1nn(C(=O)CCC(=O)NCc2ccccc2Cl)c2ccccc12 | 15.2%
10 | Cc1ccc(C)c(N2CC(O)(c3cccs3)[N+]3=C2CCCC3)c1.[Br-] (stereo not drawn) | -23%
11 | CC(=O)N1CCc2[nH]c3ccccc3c2C1 | 4.55%
12 | Cc1ccc(Nc2cc(C)nc3ccccc23)c(C)c1 | -42.8%
13 | O=C(Nc1ccc(C(=O)N2CCN(c3ccc(F)cc3)CC2)cc1)C1=CSCCO1 | -38.1%
14 | CCCOc1ccccc1-c1nc2n[nH]nc2c(=O)[nH]1 | -56.3%
15 | O=C(Nc1ccc(Cl)c(Cl)c1)C1C2C=CC3(O2)C1C(=O)N(CCN1CCCCC1)C3C(=O)NC1CCCCC1 (stereo not drawn) | -60.8%
16 | CCOCCCNC(=O)c1ccc(CS(=O)(=O)c2cccc(C(F)(F)F)c2)o1 | 6.78%
17 | Nn1c(SCC(=O)Nc2nccs2)nnc1C1CC1 | 6.89%
18 | Cc1ccc(S(=O)(=O)NCCCn2ccnc2)cc1C(=O)NC(C)C | -1.56%
19 | O=C(NCCCN1CCOCC1)C1Nc2ccc(OC(F)(F)F)cc2C2C=CCC12 (stereo not drawn) | -18.9%
20 | O=S(=O)(c1ccccc1Cl)N1CCCC1c1nc(-c2cccc(Cl)c2)no1 (stereo not drawn) | -9.49%

Row | SMILES | hERG current change (%, negative = inhibition) at 10uM
21 | CC(NC(=O)c1nn(C)c2c1CS(=O)(=O)c1ccccc1-2)c1ccccc1 (stereo not drawn) | -13.1%
22 | COC(=O)c1ccc(OC(=O)CCN2c3ccccc3Sc3ccccc32)cc1 | 8.91%
23 | Cc1ccccc1OCCCN1CCCC1 | -14.4%
24 | COc1ccc(CCN2CNc3c(c(=O)n(C)c(=O)n3C)C2)cc1 | -17.5%
25 | CN(C)c1ccc(NC(=O)CSc2nnc(-c3ccco3)c(-c3ccco3)n2)cc1 | 6.58%
26 | C=C(C)Cn1c(-c2ccccc2)nc2ccccc21 | -64.9%
27 | Cc1cc(C(=O)Nc2ccccc2C)n(-c2ccccc2)n1 | 16.5%
28 | Cc1c(C(=O)O)oc2ccc(S(=O)(=O)NCCC3=CCCCC3)cc12 | 0.629%
29 | O=C(Nc1cc(S(=O)(=O)N2CCOCC2)ccc1-n1cncn1)c1ccc(Cl)cc1 | -50.4%
30 | COc1cccc(-c2nn(-c3ccccc3)cc2/C=C(\C#N)C(=O)NCCCn2ccnc2)c1 | -38.8%
31 | COc1ccccc1NS(=O)(=O)c1cccc(C(=O)NC2CCN(Cc3ccccc3)CC2)c1 | -56%
32 | O=C(NCCN1C(=O)S/C(=C\c2ccc(Cl)c(Cl)c2)C1=O)C1COc2ccccc2O1 (stereo not drawn) | -9.28%
33 | O=C(NCCO)/C(=C\c1cccs1)NC(=O)c1cccs1 | 18.7%
34 | CCOC(=O)c1[nH]c2ccccc2c1NC(=S)Nc1cccc(C)c1C | -5.81%
35 | O=C(Cc1ccccc1)Nc1ccccc1N1CCCC1 | 9.76%
36 | Cc1ccc(Cl)cc1NC(=O)CCC(=O)NCc1ccco1 | 7.15%
37 | Cc1ccccc1Cn1c(C(C)O)nc2ccccc21 (stereo not drawn) | 4.7%
38 | COc1ccc(CC(=O)N2N=C(C)CC2(O)c2cccnc2)cc1OC (stereo not drawn) | -17%
39 | CCOC(=O)N1CCC(NC(=O)c2oc3c(C)c(C)ccc3c2C)CC1 | -32.2%
40 | Cc1nc2c(nnn2Cc2ccccc2)c(=O)n1-c1ccccc1 | 0.475%

Row | SMILES | hERG current change (%, negative = inhibition) at 10uM
41 | COc1ccccc1C(=O)N/N=C(\C)c1ccc(NC(=O)C2CC2)cc1 | -3.62%
42 | CC(C)C1N=C(c2ccc3c(c2)OCO3)CC(c2ccccc2O)N1 (stereo not drawn) | -20.5%
43 | O=C1CSC(c2cccnc2)N1c1ccccc1 (stereo not drawn) | 13%
44 | COc1ccc(N2CCN(C(=O)Cc3ncc(C(F)(F)F)cc3Cl)CC2)cc1 | -51.9%
45 | COc1ccc(-c2ccc(/C=N/N3C(=O)C4C5C=CC(C6CC56)C4C3=O)o2)c([N+](=O)[O-])c1 (stereo not drawn) | -58.9%
46 | COc1ccc(OC)c(S(=O)(=O)N2Cc3ccccc3CC2C(=O)Nc2nccs2)c1 (stereo not drawn) | 22.2%
47 | COC(=O)c1cn(C(=O)c2ccccc2F)nc1N | -5.96%
48 | C=CCn1c(SCC(=O)Nc2nccs2)nnc1-c1cc2cccc(OC)c2o1 | -4.98%
49 | CCCCOc1ccc(C(=O)N2CCN(c3ncccn3)CC2)cc1 | -9.16%
50 | O=C1NC(=O)C(Cc2ccccc2)(c2cccnc2)N1 (stereo not drawn) | 17.7%
51 | Cc1cc(Cl)ccc1OCC(=O)N/N=C/c1ccncc1 | -14.9%
52 | O=C(NCCc1csc(-c2cccnc2)n1)c1ccccc1Br | -4.05%
53 | Cc1cc(C(=O)CSc2nc(N)cc(=O)[nH]2)c(C)n1CCc1ccc(F)cc1 | 1.93%
54 | Cn1ncc(C#N)c1/N=C/N(Cc1ccccc1)Cc1ccccc1 | -9.12%
55 | Cc1ccc(Cn2c(C(C)Nc3nc(-c4ccc(Cl)c([N+](=O)[O-])c4)cs3)nc3cc(C(F)(F)F)ccc32)cc1 (stereo not drawn) | 5.46%
56 | O=C(CN1C(=O)c2cccc3cccc1c23)NCc1cccnc1 | 2.05%
57 | CCN(CC(=O)NCc1cccs1)S(=O)(=O)c1ccc([N+](=O)[O-])cc1 | -68.2%
58 | Cc1cc(=O)oc2c(C)c(OCC(=O)N3CCN(C(=O)C4COc5ccccc5O4)CC3)ccc12 (stereo not drawn) | -50.4%
59 | COC(=O)c1sc(S(=O)(=O)Nc2ccc(Br)cc2)c(C(=O)OC)c1C | 2.75%
60 | CC(C)(C)c1ccc(C(=O)N2CCC(NC(=O)c3ccccc3)CC2)cc1 | -1.48%
